For 15 sequences, sensor-assay potency score (higher = more potent) results are on record in the OligoGym collection.
Also: reference of the scale not given here.

In the first test the target is SHROOM4. The experiment in a line: pooled miR-30 sensor sort-seq; sequence = guide strand. Conditions: shRNA.
TTGAAGAACAGTCCGTGGCTTG returned a sensor-assay potency score (higher = more potent) of -0.301.

Take TTGCTTGCAAAACATTCTGAGT: the sensor-assay potency score (higher = more potent) was -1.21.

For the sequence TAGCTTGACAAGTCCAGTGCTG, the sensor-assay potency score (higher = more potent) was -0.0975.

For TTATTCGTCCCTCTAAGCCTGT, the sensor-assay potency score (higher = more potent) is -0.267.

In turn, TATCAGTACCAACTTCTCCTGG returned a sensor-assay potency score (higher = more potent) of -0.376.

TTCATCTTGACAAAGTGCTGGT showed a sensor-assay potency score (higher = more potent) of 0.618.

The sequence TTTCATCTTGACAAAGTGCTGG gave a sensor-assay potency score (higher = more potent) of 0.237.

Take TAGTGGTTGAAGAACAGTCCGT: the sensor-assay potency score (higher = more potent) was -0.287.

Sequence TTTCTGAACTGAAATACTGGGG gave a sensor-assay potency score (higher = more potent) of -0.0667.

In turn, TTGAAGAGCTTGTCTCTGGGGC gave a sensor-assay potency score (higher = more potent) of 0.543.

The sequence TAGAGCTCCTTGAACACTGCAG gave a sensor-assay potency score (higher = more potent) of 0.417.

Regarding TTTGCTTGCAAAACATTCTGAG, the sensor-assay potency score (higher = more potent) is 0.464.

For another test, the target named is SIAE. The description is as above. The note with it: shRNA.
In turn, TAATCCATCAGTAAACTGCATT registered a sensor-assay potency score (higher = more potent) of -1.07.

In turn, TTGATGTATGAAGCAAAGCGAA came in with a sensor-assay potency score (higher = more potent) of -1.38.

As to TTATTTTCTCCAAAGTCTGTTG, the sensor-assay potency score (higher = more potent) is -0.694.
